Only some compounds are listed: those with a hit (about 3% of all), similar ones and a draw of the others.
Caspase-7 inhib – qHTS Assay for Allosteric/Competitive Inhibitors of Caspase-7; 75,000 tested, 0.02% active; recombinant caspase-7, Ac-DEVD-AFC fluorescence rate; Potency, µM (top dose mostly 57.5 µM), inactives show at the top dose activity change, negative = inhibition, most hits filed as inhibitors; AID 889, 2007; active = well fitted inhibition curve with a large enough effect in the main read-out, with a control signal flat, not every such curve was filed as active; inconclusive = small, poorly fitted or top-dose-only effect, or a change in a side signal; also: % of control where 0% means no effect
Target sequence (P55210 24-198 limits assumed): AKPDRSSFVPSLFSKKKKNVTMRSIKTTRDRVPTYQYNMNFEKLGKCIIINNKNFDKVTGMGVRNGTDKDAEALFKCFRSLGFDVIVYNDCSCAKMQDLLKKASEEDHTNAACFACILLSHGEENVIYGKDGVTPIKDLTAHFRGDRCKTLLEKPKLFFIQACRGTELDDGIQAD
Target sequence (P55210 207-303 limits assumed): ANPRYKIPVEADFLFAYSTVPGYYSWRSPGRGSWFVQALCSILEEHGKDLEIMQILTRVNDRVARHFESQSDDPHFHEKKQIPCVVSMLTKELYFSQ
ALOX15B inhib – qHTS Assay for Inhibitors of 15-hLO-2 (15-human lipoxygenase 2); Potency, µM (doses to about 57.1 µM), for inactives: at the top dose activity change, negative = inhibition, usual class: inhibitors; 110,000 tested, 0.56% active; AID 881, 2007; purified 15hLO-2, xylenol orange hydroperoxide absorbance; also: % is scaled to controls: 0 for no effect and ±100 for the full control effect; nearly all actives have a fitted effect of over 60% in size
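Read-out: hydroperoxide product oxidises ferrous iron, measured as xylenol orange complex via the 573-to-405 nm absorbance ratio after 30 min. Reaction: 50 nM enzyme, 15 min compound preincubation, 45 uM arachidonic acid, 90 min RT, Hepes pH 7.5 with Triton X-100.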
ALOX15 inhib – qHTS Assay for Inhibitors of 15-hLO (15-human lipoxygenase); Polyunsaturated fatty acid lipoxygenase ALOX15 (Homo sapiens), P16050; AID 887, 2007; purified 15hLO-1, xylenol orange hydroperoxide absorbance; 74,000 tested, 1.4% active; Potency, µM (highest dose often 57.1 µM), for inactives: top-dose activity change, negative = inhibition, actives largely listed as inhibitors; also: % is scaled to controls: 0 for no effect and ±100 for the full control effect; nearly all actives have a fitted effect of over 55% in size
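Purified human 15hLO-1 (40 nM) in 25 mM Hepes pH 7.5, 0.01% Triton X-100, preincubated 15 min RT with compound, then 50 uM arachidonic acid for 6 min. Hydroperoxide read by ferrous/xylenol orange, 30 min; 573/405 nm absorbance ratio gave progress.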
TSHR agonist – qHTS Assay for Agonists of the Thyroid Stimulating Hormone Receptor | 73,000 tested, 0.48% active | Potency, µM (series often up to 57.1 µM), without a hit: at the top dose activation, actives largely listed as activators | HEK293-CNG-TSHR cells (CNG channel as cAMP sensor), membrane potential dye, cAMP | Thyrotropin receptor (Homo sapiens), P16473; active = well fitted activation curve with a large enough effect in the main read-out, with a control signal flat, not every such curve was filed as active; inconclusive = small, poorly fitted or top-dose-only effect, or a change in a side signal; inactive = no such curve, though single readings can be large or run the other way; % of control where 0% means no effect;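 also: the control signal comes from parental cells without the receptor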
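HEK 293 cells stably expressing TSHR and a modified CNG channel, with CNG-only parental cells as counterscreen, were preloaded 60 min at room temperature with membrane potential dye containing 100 uM RO 20-1724. Compound exposure was 30 min, and depolarization was read as fluorescence at 590 nm.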
HEK293 cAMP cs – qHTS Assay for Agonists of the Thyroid Stimulating Hormone Receptor: Activators of Intracellular cAMP Concentrations in Parental HEK 293 | Potency, µM (highest dose often 57.1 µM), inactives show at the top dose activation, most hits filed as activators | 73,000 tested, 2.5% active | AID 938, 2007 | parental HEK293 CNG cAMP sensor, membrane potential fluorescence; also: % of control where 0% means no effect; nearly all actives have a fitted effect of over 55% in size
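Counterscreen for endogenous-receptor signalling: CNG-channel HEK 293 cells report cAMP rise by membrane depolarization. After 60 min dye equilibration with 100 uM RO 20-1724, compounds incubated 30 min before bottom-read fluorescence at 590 nm.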
Caspase-1 inhib – qHTS Assay for Allosteric/Competitive Inhibitors of Caspase-1; P29466; Caspase-1 enzyme, Ac-WEHD-AFC fluorogenic rate; Potency, µM (series often up to 57.5 µM), without a hit: at the highest dose activity change, negative = inhibition, actives largely listed as inhibitors; 75,000 tested, 0.03% active;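 also: plate controls were vehicle for no effect and no substrate for full effect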
Target sequence (P29466 120-297 limits assumed): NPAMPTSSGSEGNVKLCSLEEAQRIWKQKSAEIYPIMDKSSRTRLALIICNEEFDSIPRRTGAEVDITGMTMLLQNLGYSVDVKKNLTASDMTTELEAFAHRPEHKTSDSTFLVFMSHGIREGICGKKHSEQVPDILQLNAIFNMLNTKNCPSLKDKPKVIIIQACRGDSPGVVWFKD
Target sequence (P29466 317-404 limits assumed): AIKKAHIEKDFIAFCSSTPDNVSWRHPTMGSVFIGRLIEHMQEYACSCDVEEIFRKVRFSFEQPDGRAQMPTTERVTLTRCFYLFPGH
An asterisk follows results filed as active; ? = inconclusive; · = no result given; [ ] = another dose, or the depositor's remark. Unless noted, calls follow the shape of the dose curve; as a rule, active = well fitted curve in the direction sought with a large enough effect; inconclusive = small, poorly fitted or top-dose-only effect, or another doubt; inactive = no such curve, though single readings can be large; an effect the other way counts as inactive or inconclusive. Potency is read from the fitted curve at half-maximal effect.

SMILES	Caspase-7 inhib	ALOX15B inhib	ALOX15 inhib	TSHR agonist	HEK293 cAMP cs	Caspase-1 inhib
COc1ccc(-n2nc(C(=O)NCc3ccco3)c3c4ccccc4n(C)c3c2=O)cc1	1%	·	-12%	?	10µM*	-4%
c1csc(CCNc2ncnc3sc4c(c23)CCC4)c1	-7%	24%	-1%	?	20µM*	-6%
O[C@@H](C1=C/C(=C\c2ccncc2)c2ccccc21)c1ccncc1	0%[11.5 µM]	-2%[11.4 µM]	0%[11.4 µM]	8%[11.4 µM]	18%[11.4 µM]	0%[11.5 µM]
CC1(C)C(=O)C=C[C@@]2(C)C1C=C[C@@]1(C)C2CC[C@@]2(C)C(c3ccoc3)OC(=O)C3OC312 (stereo partly drawn)	-2%	-6%	-5%	·	·	-1%
O=C(Cc1ccc(Cl)cc1)Nc1ccccc1N1CCOCC1	·	-1%	·	·	·	·
CC(=O)O[C@H]1C2=C(C(=O)[C@H]3O[C@@H]31)[C@@H]1[C@@H]3[C@@H](C)OC=C4[C@H](O)[C@H]5O[C@@H]5C(=O)[C@]43C2O[C@H]1C	1%[11.5 µM]	·	2%[11.4 µM]	11%[11.4 µM]	6%[11.4 µM]	-2%[11.5 µM]
Nc1ncnc2c([C@@H]3O[C@@H](CO)[C@H](O)[C@@H]3O)nsc12	1%[11.5 µM]	-6%[11.4 µM]	-4%[11.4 µM]	-1%[11.4 µM]	-5%[11.4 µM]	-2%[11.5 µM]
CC1CN(c2c(F)c(N)c3c(=O)c(C(=O)O)cn(C4CC4)c3c2F)CC(C)N1 (stereo not drawn)	·	9%[0.0915 µM]	·	·	·	·
COC(=O)c1ccc(C(NC(=O)OCc2ccccc2)/C(=C/[C@@H](C)C(=O)N[C@@H](CO)Cc2ccccc2)c2cccnc2)cc1 (stereo partly drawn)	-3%	39%	25µM*	?	?	-3%
Cc1cccc(C(=O)Nc2cccc(OC(=O)c3cccc(C)c3)c2)c1	·	11%	·	·	·	·
COc1ccc(-c2nc3cnc(OC)nc3n(Cc3cccs3)c2=O)cc1	?	2%	-8%	19%	3%	·
CC(=O)N1[C@H](C)C=C[C@]1(Cc1ccccc1)C(=O)NCCc1c[nH]c2ccccc12	-4%	-7%	-22%	0%	28%	-2%
COc1ccc(OCCCC(=O)N2CCCc3ccccc32)cc1	1%	13%	5%	?	16µM*	-1%
COc1ccc(-n2c(C)cc(C(=O)CSc3nnc(-c4ccoc4C)n3C)c2C)cc1	-7%	-7%	-11%	?	32µM*	-2%
COc1cc2[nH]c(=S)n(C3CCCC3)c(=O)c2cc1OC	-1%	-16%	16µM*	-8%	-4%	-6%
CCCC(c1nnnn1C1CCCC1)N1CCN(C(=O)c2ccco2)CC1 (stereo not drawn)	1%	-11%	13%	?	16µM*	1%
CCCCCCCCCCCCCCCCCC(=O)NCCc1ccc(O)c(O)c1	0%	-1%	-8%	-1%	-1%	-1%
Cc1c(N2C(=O)c3ccc4c5c(ccc(c35)C2=O)CC4)c(=O)n(-c2ccccc2)n1C	-27%	?	25µM*	-4%	-7%	-6%
O=C(O)c1ccccc1/C=N\N=C1c2ccccc2-c2ccccc21	-1%[11.5 µM]	3%[11.4 µM]	5%[11.4 µM]	-2%[11.4 µM]	-3%[11.4 µM]	-3%[11.5 µM]
COC(=O)CC1C(C)(C)C(=O)C2CC3C4=CC(=O)OC(c5ccoc5)[C@]4(C)CCC3[C@@]1(C)C2=O (stereo partly drawn)	0%	-2%	5%	·	·	1%
CCn1c(SCC(=O)c2ccc(Cl)cc2)nnc1-c1ccoc1C	-1%	-9%	-18%	?	25µM*	1%
COc1cccc(OC)c1OCCNC[C@@H]1CSc2ccccc2O1	-2%	23%	-4%	?	?	0%
COc1ccc(NC(=O)c2ccc(C(=O)c3cc(OC)ccc3OC)cc2)cc1	·	1%	·	·	·	·
CCC1CCCCN1C(=O)COC(=O)c1cc2ccccc2cc1O (stereo not drawn)	-4%	-8%	-5%	?	32µM*	-4%
CCc1ccc(CCC(=O)Nc2sc3c(c2C#N)CCCC3)o1	-17%	-14%	16µM*	9%	8%	-9%
SMILES	Caspase-7 inhib	ALOX15B inhib	ALOX15 inhib	TSHR agonist	HEK293 cAMP cs	Caspase-1 inhib
Cc1cnc(CNc2ncnc3ccc(-c4ccccc4C(F)(F)F)cc23)cn1	-7%	4%	5%	?	?	-5%
N#CC1(O)CCCCC1	-1%	-12%	-4%	4%	19%	-2%
CCC(C)c1ccc(O)c(N)c1 (stereo not drawn)	0%	?	13µM*	-4%	-3%	0%
Cc1ccc(NCc2nc3ccccc3n2C)cc1	-5%	43%	16µM*	-12%	-4%	0%
CCCCNc1nc2ccccc2n1CC(=O)N1CCc2ccccc2C1	2%[0.00368 µM]	25%	-13%	?	2µM*	-1%
CCc1nc(C)cn1S(=O)(=O)c1cc(Cl)c(OC)cc1Cl	·	14%	·	·	·	·
CC(C)Cn1c(SCC(=O)c2ccc(Cl)s2)nnc1-c1ccco1	-5%	-22%	-10%	?	20µM*	-3%
CSc1nc(NCc2ccco2)c2c3c(sc2n1)CN(C)CC3	-1%	2%	-15%	?	25µM*	-1%
CCC[C@@H]1C[C@@]1(CCC)C(NP(=O)(c1ccccc1)c1ccccc1)c1ccc(Cl)cc1 (stereo partly drawn)	-3%	0%	·	?	13µM*	-2%

Assay outcomes (PubChem BioAssay)
